Test results published in PubChem BioAssay AID1117294 (Broad Institute, 2014).
Activity calls are given as the source filed them.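 Rule for the calls: active = Lowers HeLa cell ATP signal, with fitted half-maximal potency at most twice the top tested dose in every run; inconclusive = runs disagree, or fits flat mid-range or poor; inactive = every run inactive, including signal rising.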

Experiment: HeLa cell cytotoxicity, dose response, cytotoxicity control, CellTiter-Glo luminescence, dry powder, set 3 (AID 1117294)
Details: HeLa viability, ATP luminescence (CellTiter-Glo), 72 h; at 0.05 µM

SMILES	max activity
COc1ccc(C(=O)O)cc1S(=O)(=O)Nc1ccc(N2CCCCC2)cc1C(F)(F)F	-17% (inactive)
COc1ccc(C2=NN(c3ccc(C(=O)O)cc3)C(c3ccc(OC)c(OC)c3)C2)cc1 (stereo not drawn)	-16.2% (inactive)
COc1ccc(C(=O)O)cc1S(=O)(=O)Nc1cc(C(F)(F)F)ccc1N1CCN(C(C)=O)CC1	-16.6% (inactive)
